# Results reported in PubChem BioAssay (NCATS).
# Records with an inconclusive call do not appear. Where a call stands in place of a potency, no number is given. The source made the active and inactive calls. The call rests on the fitted dose curve; in most records, active means well fitted curve in the direction sought with a large enough effect; inconclusive means small, poorly fitted or top-dose-only effect, or another doubt; inactive means no such curve, though single readings can be large; an effect the other way counts as inactive or inconclusive.
# What was measured:
# Furin (Homo sapiens) = Furin (Homo sapiens) (UniProt P09958); experiment: Furin counterscreen qHTS for Zika virus inhibitors (AID 1347149); further: nearly all actives have a fitted effect of over 70% in size; further: potency means the concentration at half of the fitted maximal effect
# In short: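 Counterscreen measures cleavage of 2 microM BOC-RVRR-AMC, below its ~15 microM Km, by 5 nM full-length human furin at pH 7.0 after a 15-min compound preincubation. Inhibition derives from the 15-min fluorescence increase at 37C.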
# [1] = Confirmatory screen NINDS Rhodamine qHTS for Zika virus inhibitors (AID 1347161); further: nearly all actives have a fitted effect of over 60% in size; further: potency means the concentration at half of the fitted maximal effect
# In short: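 Single-chain NS2B-NS3 protease, 25 nM, pH 8.0; compounds preincubated 15 min. Activity: Rhodamine110 release from 1.5 microM substrate over 15 min, room temperature, data fitted to 4-parameter Hill.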
# [2] = Tertiary RLuc qRT-PCR qHTS assay for Zika virus inhibitors (AID 1347169); further: top concentration of the series differs between compounds; nearly all actives have a fitted effect of over 55% in size
# In short: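 Vero cells (1,000 per well) plated overnight at 37 degrees C, treated with compound in DMSO, then infected with recombinant ZIKV-RLuc (Cambodian) at MOI 1-2 for 48-72 hrs. Live-cell Renilla luciferase substrate added; luminescence read after 1-1.5 hrs.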
# [3] = target: Calcium and integrin-binding protein 1 (Homo sapiens) (UniProt Q99828); experiment: Primary qHTS for Identification of Calcium Integrin Binding Protein 1 (CIB1) Competitor (AID 1508620);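 further: GST tagged CIB1 binding a fluorescein labelled alphaIIb integrin peptide tracer; top concentration of the series differs between compounds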
# In short: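 Fluorescence polarization competition: GST-tagged CIB1 (1 uM final) preincubated with compound 15 min at room temperature, then FITC-labelled alphaIIb peptide (100 nM final) added. After 15 min at room temperature, polarization read at Ex 480/Em 540.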
# [4] = ZIKV-mCherry secondary qHTS for Zika virus inhibitors (AID 1347158); further: top concentration of the series differs between compounds
# In short: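 Compounds were tested in Vero monkey kidney cells infected with recombinant mCherry-expressing Zika virus at MOI 1 for 48-72 h at 37 °C. Fixed cells were nuclear-stained and imaged, and infection rate was taken as the fraction of mCherry-positive cells.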
# [5] = tested on: Zika virus NS2B-NS3 protease (linked construct); experiment: 384 well plate NINDS Rhodamine confirmatory qHTS for Zika virus inhibitors (AID 1347164);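 further: fluorescence from protease cleavage of Ac-LKRR-rhodamine 110 substrate; potency means the concentration at half of the fitted maximal effect; nearly all actives have a fitted effect of over 65% in size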
# In short: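 Linked protease at a final 5 nM, 30 nM or 60 nM was preincubated ~15 min with compounds, then given 10 microM Ac-LKRR-Rhodamine 110. Fluorescence (ex 485/em 538 nm) after 25 min in the dark at room temperature.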
# [6] = tested on: Zika virus NS2B-NS3 protease (linked); experiment: 384 well plate NINDS AMC confirmatory qHTS for Zika virus inhibitors (AID 1347163);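 further: linked protease at 5 30 or 60 nM final depending on run; fluorescence of AMC released from Ac-VKTGKR-AMC peptide cleaved by the protease; top concentration of the series differs between compounds; nearly all actives have a fitted effect of over 50% in size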
# In short: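 Fluorescence at 355/460 nm was read after 25 minutes of cleavage of 30 microM Ac-VKTGKR-AMC at room temperature, in the dark. Before substrate addition, compounds (up to 1 mM final) sat ~15 minutes with 5, 30 or 60 nM linked protease. Signals were normalized to no-enzyme and no-inhibitor wells.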
# Furin (Homo sapiens), sequence (P09958 whole entry, looked up): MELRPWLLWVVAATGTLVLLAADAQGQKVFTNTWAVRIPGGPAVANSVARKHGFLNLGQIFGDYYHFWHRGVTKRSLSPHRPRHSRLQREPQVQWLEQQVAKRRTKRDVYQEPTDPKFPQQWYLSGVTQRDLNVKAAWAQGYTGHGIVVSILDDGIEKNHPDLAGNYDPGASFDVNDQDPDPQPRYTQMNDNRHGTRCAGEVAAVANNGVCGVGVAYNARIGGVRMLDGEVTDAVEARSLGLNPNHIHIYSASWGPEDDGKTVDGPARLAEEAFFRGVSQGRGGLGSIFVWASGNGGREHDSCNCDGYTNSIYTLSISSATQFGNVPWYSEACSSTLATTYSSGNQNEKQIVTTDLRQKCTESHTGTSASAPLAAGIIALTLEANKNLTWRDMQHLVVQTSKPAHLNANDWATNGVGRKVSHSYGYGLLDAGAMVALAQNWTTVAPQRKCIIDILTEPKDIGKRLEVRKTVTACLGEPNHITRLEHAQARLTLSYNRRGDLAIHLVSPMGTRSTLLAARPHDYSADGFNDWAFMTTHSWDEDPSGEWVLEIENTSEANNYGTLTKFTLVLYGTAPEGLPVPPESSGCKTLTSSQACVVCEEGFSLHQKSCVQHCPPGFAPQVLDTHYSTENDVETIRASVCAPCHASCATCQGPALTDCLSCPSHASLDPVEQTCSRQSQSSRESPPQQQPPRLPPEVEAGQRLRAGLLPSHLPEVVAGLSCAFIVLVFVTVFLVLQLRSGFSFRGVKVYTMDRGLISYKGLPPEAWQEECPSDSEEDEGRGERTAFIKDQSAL
# Calcium and integrin-binding protein 1 (Homo sapiens), sequence (Q99828 whole entry, looked up): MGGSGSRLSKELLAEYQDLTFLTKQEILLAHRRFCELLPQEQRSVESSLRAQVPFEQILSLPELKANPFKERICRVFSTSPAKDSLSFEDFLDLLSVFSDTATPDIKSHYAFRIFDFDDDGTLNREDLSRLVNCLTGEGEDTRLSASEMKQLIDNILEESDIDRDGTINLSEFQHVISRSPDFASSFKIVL
smiles,measurement,setting,value
O=C(OCC#CCSc1nnc(-c2cccc3ccccc23)o1)c1cccc(C(F)(F)F)c1,Potency,Furin (Homo sapiens),37.3 µM (active)
same,Potency,[1],inactive
same,Potency,[2],inactive
same,outcome,[3],inactive
CCCCc1nn2c(=O)cc(COC(=O)c3ccc(NC(=O)CCc4ccccc4)cc3)nc2s1,Potency,Furin (Homo sapiens),inactive
same,Potency,[4],inactive
same,Potency,[5],25.1 µM (active)
same,Potency,[2],inactive
Cc1nn2c(=O)cc(COC(=O)c3ccc(NC(=O)c4ccc(C(C)(C)C)cc4)cc3)nc2s1,Potency,Furin (Homo sapiens),52.7 µM (active)
same,Potency,[1],39.8 µM (active)
COC(=O)c1ccc([C@H]2Nc3ccc(S(=O)(=O)Nc4ccc(C)cc4)cc3[C@H]3C=CC[C@H]32)cc1,Potency,Furin (Homo sapiens),inactive
same,Potency,[4],inactive
same,Potency,[1],17.8 µM (active)
same,Potency,[2],inactive
Cc1oc2c(cc(NS(=O)(=O)c3ccc(F)cc3)c3ccccc32)c1C(=O)OCc1ccccc1,Potency,Furin (Homo sapiens),inactive
same,Potency,[4],inactive
same,Potency,[5],158 µM (active)
O=C(COc1ccccc1)Nc1ccc(C(=O)OCc2cc(=O)n3nc(C4CC4)sc3n2)cc1,Potency,Furin (Homo sapiens),inactive
same,Potency,[1],inactive
same,Potency,[2],inactive
Cc1oc2c(cc(NS(=O)(=O)c3ccc(C(C)C)cc3)c3ccccc32)c1C(=O)OCc1ccccc1,Potency,Furin (Homo sapiens),inactive
same,Potency,[4],inactive
same,Potency,[6],inactive
Cc1csc2nc(COC(=O)c3ccccc3NC(=O)c3ccc(C(C)(C)C)cc3)cc(=O)n12,Potency,Furin (Homo sapiens),37.3 µM (active)
same,Potency,[1],inactive
same,Potency,[2],inactive
